“And” between values parts separate entries of the source, which are not always exact repeats. Identical values can stand only once. The source made the active and inactive calls. How the source made its calls: active means hit-call score of the fitted dose curve at least 0.9, where 1 is the maximum; inactive means score below 0.9.
read-out: Plasminogen Activator Inhibitor-1 (PAI1), SERPINE1 (gene 5054); assay: BSK_BF4T_PAI1: BioMAP Diversity Plus: BF4T Assay for Plasminogen Activator Inhibitor-1 (PAI1) Biomarker Activity (AID 2284273); conditions: primary human bronchial epithelial cells with fibroblasts
Summary of the method: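 Co-culture of human bronchial epithelial cells and dermal fibroblasts exposed to compound for 24 h. PAI-1 measured by ELISA; activity fitted in positive direction versus DMSO. Parallel SRB staining assessed overt cytotoxicity.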

For `O=C(O)C(F)(F)C(F)(F)C(F)(F)C(F)(F)C(F)(F)C(F)(F)C(F)(F)C(F)(F)C(F)(F)C(F)(F)F`, which AC50 is on record?
The AC50 was 5.2 µM (active) and 6.13 µM (active).

For `O=C(O)C(F)(F)C(F)(F)C(F)(F)C(F)(F)C(F)(F)C(F)(F)F`, which outcome is on record?
Its outcome is “inactive”.

Which outcome does the source give for `O=C(O)CCC(F)(C(F)(F)F)C(F)(F)F` here?
The outcome was “inactive”.

read-out: not listed separately; assay: BSK_BF4T_SRB: Viability Assessment in the BioMAP Diversity Plus: BF4T Assay (AID 2284274); conditions: primary human bronchial epithelial cells with fibroblasts
Summary of the method: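 Co-culture of human bronchial epithelial cells and dermal fibroblasts (BioMAP BF4T) exposed 24 h. Total protein by sulforhodamine B staining (0.1% SRB after 10% TCA fixation, 560 nm) in parallel cultures; fitted vs DMSO.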

For `O=C(O)C(F)(F)C(F)(F)C(F)(F)C(F)(F)C(F)(F)C(F)(F)C(F)(F)C(F)(F)C(F)(F)C(F)(F)F`, which AC50 is on record?
The AC50 was 5.49 µM (active) and 5.63 µM (active).

For `O=C(O)C(F)(F)C(F)(F)C(F)(F)C(F)(F)C(F)(F)C(F)(F)F`, which outcome is on record?
The outcome was “inactive”.

For `O=C(O)CCC(F)(C(F)(F)F)C(F)(F)F`, which outcome is on record?
Its outcome is “inactive”.

read-out: urokinase Plasminogen Activator (uPA), PLAU (gene 5328); assay: BSK_BF4T_uPA: BioMAP Diversity Plus: BF4T Assay for urokinase Plasminogen Activator (uPA) Biomarker Activity (AID 2284275); conditions: primary human bronchial epithelial cells with fibroblasts
Description: BSK_BF4T is a cell-based, multiplexed-readout assay that uses bronchial epithelial cells and dermal fibroblasts, a human vascular primary cell, with measurements taken at 24 hours after chemical dosing in a microplate: 96-well plate.BSK_BF4TA is an assay component measured in the BSK_BF4T assay. It measures uPA antibody related to regulation of gene expression using ELISA technology.Data from the assay component BSK_BF4TA was analyzed at the endpoint, BSK_BF4TA, in the positive analysis fitting direction relative to DMSO as the negative control and baseline of activity. Using a type of binding reporter, gain or loss-of-signal activity can be used to understand protein changes. To generalize the intended target to other relatable targets, this assay endpoint is annotated to the 'protease' intended target family, where the subfamily is 'serine protease'.
The levels of cell surface (or secreted, indicated by the prefix "s") biomarker endpoints were measured by ELISA. Overt cytotoxicity to cells in confluent adherent cultures (all systems other than the BT system) was assessed by measuring total protein levels using sulforhodamine B (SRB) staining in parallel cultures at the time of biomarker measurements, indicated as SRB endpoints. For proliferation assays for adherent cell types, individual cell types are cultured at sub-confluence and relative cell numbers quantified by SRB staining at time points optimized for each system (48 h: 3C and CASM3C systems; 72 h: BT and HDF3CGF systems; 96 h: SAg system). SRB was performed by staining cells with 0.1% SRB after fixation with 10% TCA and reading wells at 560 nm.Viability and proliferation of PBMC (T cells) was quantified by Alamar Blue reduction for the SAg and BT systems. […] Then, Alamar Blue (20 uL/well) (Invitrogen, Cat DAL1100) was added for 6 h, and the plates were read with a fluorescence microplate reader at 546/580 nm (excitation/emission). […] Plates were read after 6 h.

For `O=C(O)C(F)(F)C(F)(F)C(F)(F)C(F)(F)C(F)(F)C(F)(F)C(F)(F)C(F)(F)C(F)(F)C(F)(F)F`, which AC50 is on record?
The AC50 was 6.49 µM (active) and 6.17 µM (active).

Which outcome does the source give for `O=C(O)C(F)(F)C(F)(F)C(F)(F)C(F)(F)C(F)(F)C(F)(F)F` here?
The outcome was “inactive”.

Which outcome does the source give for `O=C(O)CCC(F)(C(F)(F)F)C(F)(F)F` here?
Its outcome is “inactive”.
